The source of these data is PubChem BioAssay.

The test system of assay [1] is Human papillomavirus type 1a protein E7 (residues 44-93). Put plainly: HPV1a E7 fragment binders on microarrays, primary screen, biochemical, small-molecule microarray, residues 44-93, 635 nm fluorescence (AID 1108).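 Also: E7 fragment applied at 1 µg/mL in TBST for 1 h at 4 C; score combines spot fluorescence with its signal to noise ratio.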 The conditions noted are these: small-molecule microarray binding, fluorescence 635 nm; higher = more signal.
Assay [2] in a line: modulators of HCV replicon luciferase signal, primary screen, HCV replication inhibitor project, Huh7 cells, luciferase reporter (AID 1109).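 Also: huh7 hepatoma cells harbouring a luciferase neomycin HCV replicon reporter; luciferase luminescence as measure of HCV replicon replication; test concentration not given here.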 The conditions noted are these: 48 h, higher = more signal.
The target in assay [3] is Left-right determination factor 2 (Homo sapiens) (UniProt O00292). Put plainly: LEFTY2 binders on small-molecule microarrays, primary screen, biochemical, small-molecule microarray, 635 nm fluorescence scan (AID 1110). The conditions noted are these: LEFTY2 binding, higher = more signal.
In assay [4] the target is Calmodulin-1 (Homo sapiens) (UniProt P0DP23). Put plainly: CALM1 binders on microarrays, EGTA buffer, profiling panel, biochemical, small-molecule microarray, Cy5-labelled CALM1 (AID 1111).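 Also: labelled calmodulin applied in Tris saline Tween buffer holding calcium plus EGTA and DTT.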 The conditions noted are these: Cy5-CALM1 binding fluorescence, higher = more signal.
The target is the same in assay [5]. Put plainly: calcium-bound CALM1 binders on microarrays, profiling panel, artefact control for SMM control-protein annotation, biochemical, small-molecule microarray, Cy5-labelled CALM1, plus calcium (AID 1112).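 Also: score merges spot fluorescence with signal to noise from triplicate slides.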 As to conditions: Cy5-CALM1 binding fluorescence, higher = more signal.
The nature of assay [6]: small-molecule microarray binders of probe aWnt5a, primary screen, biochemical, biotinylated probe, 635/667 nm fluorescence (AID 1113).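 Also: score merges 667 nm fluorescence intensity with signal-to-noise per printed feature.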 As to conditions: higher = more signal.
Assay [7] in a line: small-molecule microarray binders of probe aShh, primary screen, biochemical, biotinylated probe, 635/667 nm fluorescence (AID 1114).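 Also: probe is biotin-labelled aShh protein from a stem cell growth factor screen; measures binding of labelled protein to compounds printed on the slide; score merges feature fluorescence at 667 nm with signal-to-noise.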 As to conditions: higher = more signal.
Assay [8] is described as follows: small-molecule microarray binders of probe aNog, primary screen, biochemical, biotinylated probe, 635/667 nm fluorescence (AID 1115).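 Also: probe is biotinylated aNog protein used at 0.15 µg/mL for 1 h at 4 C; z-score combines 667 nm fluorescence of each spot with its signal to noise.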 As to conditions: higher = more signal.
The target of assay [9] is Torsin-1A-interacting protein 1 (Homo sapiens) (UniProt Q5JTV8). Description: LAP1 binders from COS7 cell lysate, primary screen, small-molecule microarray, 635/667 nm fluorescence (AID 1116). As to conditions: COS7-hLAP1 lysate binding, 635 nm fluorescence, higher = more signal.
In assay [10] the target is Alpha-bungarotoxin (Bungarus multicinctus) (UniProt P60615). Put plainly: alpha-bungarotoxin binders on microarray, profiling panel, artefact control for SMM control protein annotation, biochemical, small-molecule microarray, Alexa647 label, 635/667 nm fluorescence (AID 1117). As to conditions: alpha-BTX-A647 binding fluorescence, higher = more signal.
Another assay addresses Albumin (Bos taurus) (UniProt P02769). Put plainly: bovine serum albumin binders on microarray, profiling panel, artefact control for SMM control protein annotation, biochemical, small-molecule microarray, Alexa647 label, 635/667 nm fluorescence (AID 1118).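 Also: score merges 667 nm emission intensity and signal-to-noise per printed compound spot.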 The conditions noted are these: BSA-A647 binding, fluorescence 635 nm, higher = more signal.
Assay [11] can be described thus: small-molecule microarray binders of probe aXIP, primary screen, biochemical, NeuroSMM set, 635/667 nm fluorescence (AID 1119).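 Also: probe is the protein aXip251-270 applied at 1 µg/mL to compound-printed slides; binding of probe to printed compounds measured as 667 nm fluorescence plus signal to noise.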 The conditions noted are these: higher = more signal, called active from +8 up or from −8 down.
Assay [12] can be described thus: small-molecule binders of probe aNOTCH3, primary screen, biochemical, small-molecule microarray, 635/667 nm fluorescence (AID 1120).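 Also: probe is a biotin-tagged antibody raised against NOTCH3 rather than NOTCH3 protein; score merges spot fluorescence near 667 nm with spot signal to noise.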 The conditions noted are these: higher = more signal.
Assay [13] in a line: small-molecule binders of probe aNOTCH2, primary screen, biochemical, small-molecule microarray, 635/667 nm fluorescence (AID 1121).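 Also: score merges feature fluorescence read at 667 nm with its signal to noise.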 The conditions noted are these: higher = more signal.
Assay [14] addresses Carbonic anhydrase 2 (Homo sapiens) (UniProt P00918). Put plainly: CAII small-molecule binders, profiling panel, biochemical, small-molecule microarray, Alexa647-labelled CAII (AID 1122). The conditions noted are these: CAII-A647 binding fluorescence, higher = more signal.
A short description of assay [15]: COS7 lysate on small-molecule microarray, probe aHis, 635 nm (AID 1123).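 Also: z-score combines 667nm fluorescence intensity with signal-to-noise per printed compound spot.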 As to conditions: COS7 cell lysate, fluorescence, higher = more signal.
Assay [16] in a line: compound binding in COS7 lysate, probe aLAP1, primary screen, cell lysate, small-molecule microarray (AID 1124).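 Also: lysate comes from COS7 cells expressing LAP1 and is applied at 0.3 µg/mL; score merges spot fluorescence near 667 nm with signal-to-noise over triplicate slides.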 The conditions noted are these: probe aLAP1, fluorescence, higher = more signal.
In a further assay the test system is Sam68 (KHDRBS1). Put plainly: Sam68 small-molecule binders, primary screen, biochemical, small-molecule microarray, 635 nm fluorescence (AID 1125).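 Also: score merges 667 nm channel intensity with signal to noise over triplicate slides.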 The conditions noted are these: small-molecule microarray binding, higher = more signal.
Assay [17] relates to Chordin-like protein 2 (CHRDL2). Put plainly: CHRDL2 small-molecule binders, primary screen, biochemical, small-molecule microarray, 635 nm fluorescence (AID 1126).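 Also: printed compound slides probed with Chrdl2 protein at 4 µg/mL for 1 h at 4 C; score merges 667 nm emission intensity with signal to noise over three replicate slides.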 The conditions noted are these: small-molecule microarray binding, fluorescence 635 nm; higher = more signal.
Assay [18] concerns the target Concanavalin-A (Canavalia ensiformis) (UniProt P02866). Put plainly: ConA small-molecule binders, primary screen, artefact control for SMM control protein annotation, biochemical, small-molecule microarray, Alexa647 label, 635 nm (AID 1127).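 Also: z combines 667 nm emission intensity with signal-to-noise across three replicate slides.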 As to conditions: ConA-A647 binding fluorescence, higher = more signal.

Activity calls are given as the source filed them.

Chain of Torsin-1A-interacting protein 1 (Homo sapiens) (Q5JTV8 whole entry, looked up): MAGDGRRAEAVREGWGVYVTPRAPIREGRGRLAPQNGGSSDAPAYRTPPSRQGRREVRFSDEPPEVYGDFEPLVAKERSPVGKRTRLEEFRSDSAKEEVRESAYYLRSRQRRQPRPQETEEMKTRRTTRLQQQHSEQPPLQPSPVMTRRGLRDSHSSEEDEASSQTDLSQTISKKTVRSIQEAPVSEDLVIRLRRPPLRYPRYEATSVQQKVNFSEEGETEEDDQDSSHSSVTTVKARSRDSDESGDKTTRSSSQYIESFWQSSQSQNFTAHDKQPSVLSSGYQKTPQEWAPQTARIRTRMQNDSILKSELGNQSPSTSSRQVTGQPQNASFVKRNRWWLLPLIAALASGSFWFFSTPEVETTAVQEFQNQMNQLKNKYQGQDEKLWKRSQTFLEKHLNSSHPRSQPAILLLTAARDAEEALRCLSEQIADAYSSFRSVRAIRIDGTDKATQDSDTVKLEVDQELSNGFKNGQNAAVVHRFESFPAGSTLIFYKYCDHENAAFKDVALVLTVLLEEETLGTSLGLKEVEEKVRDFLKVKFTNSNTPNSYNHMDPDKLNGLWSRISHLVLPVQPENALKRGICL
Chain of Left-right determination factor 2 (Homo sapiens) (O00292 whole entry, looked up): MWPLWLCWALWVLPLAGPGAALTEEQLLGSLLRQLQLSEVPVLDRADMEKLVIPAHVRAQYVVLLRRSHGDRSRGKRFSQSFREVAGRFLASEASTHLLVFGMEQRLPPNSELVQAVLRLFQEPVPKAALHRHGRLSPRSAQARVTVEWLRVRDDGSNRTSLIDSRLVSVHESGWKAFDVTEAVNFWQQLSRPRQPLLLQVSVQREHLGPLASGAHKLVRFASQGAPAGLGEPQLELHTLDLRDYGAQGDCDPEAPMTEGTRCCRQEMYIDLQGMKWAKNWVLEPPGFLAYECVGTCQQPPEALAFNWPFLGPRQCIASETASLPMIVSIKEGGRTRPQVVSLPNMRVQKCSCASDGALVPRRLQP
Chain of Concanavalin-A (Canavalia ensiformis) (P02866 whole entry, looked up): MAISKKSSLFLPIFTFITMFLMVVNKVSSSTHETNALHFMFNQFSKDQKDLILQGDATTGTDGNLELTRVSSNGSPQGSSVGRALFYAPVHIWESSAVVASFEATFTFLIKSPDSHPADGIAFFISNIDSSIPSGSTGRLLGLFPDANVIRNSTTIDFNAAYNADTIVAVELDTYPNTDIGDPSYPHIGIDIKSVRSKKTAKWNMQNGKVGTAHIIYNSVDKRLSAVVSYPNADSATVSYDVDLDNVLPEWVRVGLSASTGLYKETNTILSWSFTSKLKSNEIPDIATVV
Chain of Albumin (Bos taurus) (P02769 whole entry, looked up): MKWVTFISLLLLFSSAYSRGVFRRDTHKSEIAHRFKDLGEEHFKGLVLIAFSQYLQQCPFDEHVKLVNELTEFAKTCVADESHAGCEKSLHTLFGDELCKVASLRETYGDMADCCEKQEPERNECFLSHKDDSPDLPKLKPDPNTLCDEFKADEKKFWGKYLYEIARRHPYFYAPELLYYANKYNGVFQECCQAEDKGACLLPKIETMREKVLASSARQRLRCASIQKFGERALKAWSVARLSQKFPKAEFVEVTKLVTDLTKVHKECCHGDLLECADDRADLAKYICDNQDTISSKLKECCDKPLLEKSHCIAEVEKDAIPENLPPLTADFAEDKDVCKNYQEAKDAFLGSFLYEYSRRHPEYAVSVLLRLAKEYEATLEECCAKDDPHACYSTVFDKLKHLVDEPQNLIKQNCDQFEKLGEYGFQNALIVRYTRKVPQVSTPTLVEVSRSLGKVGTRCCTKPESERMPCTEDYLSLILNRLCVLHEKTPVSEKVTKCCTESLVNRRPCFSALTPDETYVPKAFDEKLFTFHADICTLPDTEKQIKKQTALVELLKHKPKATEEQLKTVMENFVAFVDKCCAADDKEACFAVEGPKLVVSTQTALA
Chain of Alpha-bungarotoxin (Bungarus multicinctus) (P60615 whole entry, looked up): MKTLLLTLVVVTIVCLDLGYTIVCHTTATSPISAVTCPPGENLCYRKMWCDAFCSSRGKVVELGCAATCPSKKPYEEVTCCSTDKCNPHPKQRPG

`COc1ccc(C(=O)Nc2cccc(CN3C(=O)[C@]4(O[C@H](CCn5cc(CCO)nn5)[C@@H]([Si](C)(C)c5ccc(OC)cc5)[C@@H]4C)c4ccccc43)c2)cc1`: the composite z-score in assay [1] was 1.31; in assay [3], 0.785; in [4] it was 0.628; in assay [5] it was -0.0319; in assay [6] it was -0.0685; in assay [7], -0.0769. Further, the composite z-score in assay [8] is 0.0471; in [9] it was 0.456; in assay [10], 0.547; with Albumin (Bos taurus), 0.196; in assay [12], 0.0066; in assay [13], -0.0142. For the same compound, the composite z-score in assay [14] is 0.43; in assay [15], 0.98; in [16], -0.0719; with Sam68 (KHDRBS1), 1.1; in assay [17] it was 0.306; in assay [18], 0.692. The same compound came in with a z-score in [2] of -5.09. For the same compound, in assay [11], the composite Z-score is 0.165 (inactive).

As to `CCOC(=O)C[C@H]1[C@H](OC(=O)c2ccc(C(=O)c3ccccc3)cc2)[C@@H](NC(=O)c2ccccc2)c2cc(OCCCO)ccc2N1C(=O)c1ccccc1`, the composite z-score was 1.09 in assay [1]; 0.224 in [3]; 0.461 in assay [4]; 0.168 in assay [5]; 0.0102 in assay [6]; -0.0769 in [7]. Besides, the composite z-score is -0.234 in assay [8]; 0.63 in assay [9]; 0.872 in assay [10]; 0.754 with Albumin (Bos taurus); 0.184 in assay [12]; -0.108 in assay [13]. The composite z-score was 0.171 in [14]; 0.702 in assay [15]; -0.115 in assay [16]; 1.23 in the assay on Sam68 (KHDRBS1); 0.17 in assay [17]; 0.82 in [18]. Moreover, in [2], the z-score was -1.33. Also, the composite Z-score in [11] is 0.607 (inactive).

Regarding `C=C(/C(=C/C[C@H](OC(=O)c1ccncc1)c1ccc(OCCO)cc1)c1cc(C(=O)OC)ccc1OC)C(C)C`, the composite z-score in [1] is 1.08; in assay [3], 0.17; in assay [4], 0.959; in assay [5] it was -0.218; in assay [6], -0.128; in assay [7], 0.111. Further, the composite z-score is 0.108 in assay [8]; 0.296 in [9]; 1.72 in assay [10]; 0.605 with Albumin (Bos taurus); -0.0362 in assay [12]; -0.135 in assay [13]. The composite z-score in [14] was 0.514; in assay [15], 1.15; in assay [16], 0.284; in the assay on Sam68 (KHDRBS1) it was 0.516; in [17] it was -0.0985; in assay [18], 0.985. For the same compound, the z-score in assay [2] was -0.939. Further, in assay [11], the composite Z-score was -0.0856 (inactive).

As for `CC(C)[C@@H](C(=O)O)n1cc(C2(O)CCCCC2)nn1`, the composite z-score was 0.875 in [1]; 0.21 in assay [3]; 0.539 in assay [4]; 0.0141 in [5]; -0.201 in assay [6]; -0.0738 in assay [7]. In addition, the composite z-score in [8] is -0.0809; in [9], 0.563; in assay [10], 0.184; with Albumin (Bos taurus), 0.641; in assay [12], 0.089; in assay [13], -0.161. For the same compound, the composite z-score in assay [14] was 0.0232; in assay [15] it was 0.303; in assay [16] it was 0.0595; with Sam68 (KHDRBS1), 1.01; in assay [17] it was -0.121; in assay [18] it was 1.04. In assay [2], this compound yielded a z-score of -0.465. Further, the composite Z-score in assay [11] is -0.283 (inactive).

With `O=C1N(CCS(=O)(=O)c2ccccc2)c2ccccc2[C@@H]2OC(c3ccc(OCCCO)cc3)=N[C@]12Cc1ccccc1`, the composite z-score is 1.34 in [1]; 0.248 in assay [3]; 0.835 in assay [4]; -0.387 in assay [5]; -0.124 in assay [6]; -0.24 in assay [7]. The composite z-score was -0.12 in assay [8]; 0.309 in [9]; 1.32 in assay [10]; 0.484 with Albumin (Bos taurus); 0.126 in assay [12]; -0.0244 in assay [13]. In addition, the composite z-score came out at 0.391 in assay [14]; 0.898 in assay [15]; 0.474 in assay [16]; 1.3 in the assay on Sam68 (KHDRBS1); 0.837 in [17]; 1.12 in assay [18]. The compound further showed a z-score in assay [2] of -1.94. For the same compound, the composite Z-score in assay [11] is -0.209 (inactive).
